# Measured values published in PubChem BioAssay AID493169 (National Center for Advancing Translational Sciences (NCATS), 2011).
# Records with an inconclusive call do not appear. The source made the active and inactive calls. The call rests on the fitted dose curve; in most records, active means well fitted inhibition curve with a large enough effect; inconclusive means small, poorly fitted or top-dose-only effect; inactive means flat fitted curve, though single readings scatter.
# Test: CHOP2 Reporter Counterscreen Assay for Inhibitors of Ubiquitin-specific Protease USP2a;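 further: activated enterokinase alone at 50 pM in a cell-free format rather than USP2a or CHOP2; nearly all actives have a fitted effect of over 55% in size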
# Conditions: purified enterokinase, fluorogenic substrate, 485/531 nm; series mostly up to 38.3 µM; activity change, negative = inhibition: at the top concentration
# Outline: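 Cell-free counterscreen with pre-activated enterokinase alone (50 pM final) in 20mM Tris-HCl pH 8.0, 2mM CaCl2, 2mM beta-mercaptoethanol, 0.05% CHAPS; compound preincubation 30 min RT, reporter substrate 25nM final, fluorescence read after 10 min (Ex 485/Em 531).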
# On the % scale 0 is the no-effect control and ±100 the full control effect; potency means the concentration at half of the fitted maximal effect.
Structure (SMILES),"activity change, negative = inhibition",Potency
CCCNC(=O)NCc1ccc(N2CCCC2=O)cc1,0.0304% (inactive),–
CCc1c(O)nc(SCC(=O)Nc2ccccc2OC)[nH]c1=O,0.165% (inactive),–
CC(C)OCCCNC(=O)CN1C(=O)CC(C)(C)S(=O)(=O)c2ccccc21,-2.55% (inactive),–
Cc1ccc(N(CC(=O)Nc2ccc(S(=O)(=O)N3CCOCC3)cc2)S(C)(=O)=O)cc1C,2.83% (inactive),–
Cc1ccc(O)c(CC(C)C)n1,2.61% (inactive),–
O=C(N/C(=C/c1cccnc1)C(=O)N1CCOCC1)c1ccco1,0.49% (inactive),–
O=C(Nc1ccc2c(c1)OCO2)NC1(C(F)(F)F)Oc2ccccc2O1,-0.462% (inactive),–
Cc1ccc(C(C(=O)NC2CCCC2)N2CCc3ccccc32)cc1 (stereo not drawn),3.43% (inactive),–
CCOc1ccc(S(=O)(=O)N(CC(=O)O)c2ccccc2)cc1,2.04% (inactive),–
Cc1cc(C(=O)CSc2nnc(Nc3ccccc3F)s2)c(C)n1CC1CCCO1 (stereo not drawn),-1.76% (inactive),–
Cn1c(=O)c2c(nc(CN3CCN(C(=O)c4ccco4)CC3)n2CCCc2ccccc2)n(C)c1=O,4.23% (inactive),–
CCN(CC)CCNc1nc(-c2ccccc2)c2c(c1C#N)CC(C)(C)OC2,5.06% (inactive),–
CCOc1ccc2nc(NC(=O)Nc3ccccc3)sc2c1,-4.34% (inactive),–
CCNC1=C(Cl)C(=O)c2ccccc2C1=O,8.75% (inactive),–
COC(=O)CCC(=O)Nc1sc2c(c1C#N)CCCC2,-2.49% (inactive),–
COC(=O)C1CCN(C(=O)c2cc(-c3ccco3)nc3ccccc23)CC1,–,3.98 µM (active)
Cc1noc(NS(=O)(=O)c2ccc(N/C=C\C(=O)c3cccc4ccccc34)cc2)c1C,-4.93% (inactive),–
O=C(NCCc1ccccc1)c1ccc2nc(-c3ccco3)c(-c3ccco3)nc2c1,–,5.01 µM (active)
